The nature of experiment [1]: qHTS RealTime-Glo MT Cell Viability Assay in HepG2 cells - 40 hour (AID 1224870). Note: nearly all actives have a fitted effect of over 50% in size. An outline of the steps: (§1)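 HepG2 cells (600/well) mixed with RealTime-Glo MT reagent, settled 5 h at 37 C/5% CO2 before compound addition. Nonlytic NanoLuc luminescence from viable-cell prosubstrate reduction read repeatedly during 40 h treatment at 37 C.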
For orientation: In qHTS, concentration-response curves come from the screen itself.

Experiment [2] is described as follows: A CellTox Green Cytotoxicity Assay to monitor cytotoxicity in HEK293 cells - 40 hour (AID 1224871). Note: nearly all actives have a fitted effect of over 45% in size. An outline of the steps: (§2)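 Tox21 screen in HEK293: membrane-impermeant cyanine dye fluoresces on binding dead-cell DNA; compound pinned 5 h post-seeding, plates held at 37 C, signal read repeatedly through 40 h.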
The nature of experiment [3]: qHTS RealTime-Glo MT Cell Viability Assay in HEK293 cells - 16 hour (AID 1224872). Note: nearly all actives have a fitted effect of over 50% in size. Note: potency is the fitted concentration of half-maximal effect. In short, it runs like this:
(§3)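 Luminescence generated by NanoLuc from substrate produced by living HEK293 cells served as the viability signal. Each value reflects the reading at its stated time point during continuous 40 h compound exposure at 37 C.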

Experiment [4] in a line: qHTS RealTime-Glo MT Cell Viability Assay in HepG2 cells - 8 hour (AID 1224873). Note: nearly all actives have a fitted effect of over 55% in size. In short, it runs like this:
as §1

The nature of experiment [5]: qHTS RealTime-Glo MT Cell Viability Assay in HEK293 cells - 40 hour (AID 1224874). Note: nearly all actives have a fitted effect of over 50% in size. Note: potency is the fitted concentration of half-maximal effect. The settings on record: RealTime-Glo luminescence; max response: stronger effect = lower value. In short, it runs like this: (§4)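 HEK293 + NanoLuc + prosubstrate, 600 cells/well; 5 h, 37 C/5% CO2; compound 23 nL in DMSO by pintool; 37 C; luminescence read at 0, 8, 16, 24, 32 and 40 h time points.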

Experiment [6] can be described thus: A CellTox Green Cytotoxicity Assay to monitor cytotoxicity in HEK293 cells - 24 hour (AID 1224875). Note: series mostly up to about 77 µM; nearly all actives have a fitted effect of over 45% in size. In short, it runs like this: as §2
Experiment [7] is described as follows: A CellTox Green Cytotoxicity Assay to monitor cytotoxicity in HepG2 cells - 16 hour (AID 1224876). Note: nearly all actives have a fitted effect of over 45% in size. In short, it runs like this: (§5)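 Measurements at 0, 8, 16, 24, 32 and 40 h of treatment captured CellTox Green fluorescence in HepG2 cells that had been co-plated with reagent and preincubated 5 h at 37 C/5% CO2.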
Experiment [8] can be described thus: qHTS RealTime-Glo MT Cell Viability Assay in HepG2 cells - 32 hour (AID 1224877). Note: nearly all actives have a fitted effect of over 55% in size. In short, it runs like this:
(§6)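 Tox21 10K library screened in qHTS format on HepG2 cells carrying RealTime-Glo reagents. Compounds were added after a 5 h preincubation, and the luminescent signal from continuous culture was measured repeatedly during 40 h treatment.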

Experiment [9] can be described thus: A CellTox Green Cytotoxicity Assay to monitor cytotoxicity in HepG2 cells - 24 hour (AID 1224878). Note: nearly all actives have a fitted effect of over 45% in size. Note: potency is the fitted concentration of half-maximal effect. In short, it runs like this: as §5
A short description of experiment [10]: A CellTox Green Cytotoxicity Assay to monitor cytotoxicity in HepG2 cells - 40 hour (AID 1224879). Note: nearly all actives have a fitted effect of over 40% in size. In short, it runs like this: as §5
The nature of experiment [11]: qHTS RealTime-Glo MT Cell Viability Assay in HEK293 cells - 0 hour (AID 1224880). In short, it runs like this:
as §4

A short description of experiment [12]: A CellTox Green Cytotoxicity Assay to monitor cytotoxicity in HEK293 cells - 32 hour (AID 1224881). Note: nearly all actives have a fitted effect of over 40% in size. An outline of the steps: as §2
The nature of experiment [13]: A CellTox Green Cytotoxicity Assay to monitor cytotoxicity in HepG2 cells - 0 hour (AID 1224882). Note: nearly all actives have a fitted effect of over 35% in size. In short, it runs like this: as §5
A short description of experiment [14]: A CellTox Green Cytotoxicity Assay to monitor cytotoxicity in HepG2 cells - 32 hour (AID 1224883). Note: nearly all actives have a fitted effect of over 50% in size. An outline of the steps: as §5
Experiment [15] in a line: A CellTox Green Cytotoxicity Assay to monitor cytotoxicity in HEK293 cells - 8 hour (AID 1224884). Note: nearly all actives have a fitted effect of over 35% in size. In short, it runs like this: as §2
Experiment [16] can be described thus: qHTS RealTime-Glo MT Cell Viability Assay in HepG2 cells - 16 hour (AID 1224885). Note: nearly all actives have a fitted effect of over 50% in size. An outline of the steps:
as §6

Experiment [17] can be described thus: qHTS RealTime-Glo MT Cell Viability Assay in HEK293 cells - 24 hour (AID 1224886). Note: nearly all actives have a fitted effect of over 50% in size. Note: potency is the fitted concentration of half-maximal effect. In short, it runs like this: as §3
The nature of experiment [18]: qHTS RealTime-Glo MT Cell Viability Assay in HEK293 cells - 8 hour (AID 1224887). Note: nearly all actives have a fitted effect of over 50% in size. Note: potency is the fitted concentration of half-maximal effect. In short, it runs like this:
as §4

The nature of experiment [19]: A CellTox Green Cytotoxicity Assay to monitor cytotoxicity in HEK293 cells - 16 hour (AID 1224888). Note: nearly all actives have a fitted effect of over 35% in size. An outline of the steps:
as §2

Experiment [20] is described as follows: qHTS RealTime-Glo MT Cell Viability Assay in HepG2 cells - 0 hour (AID 1224889). Note: nearly all actives have a fitted effect of over 50% in size. An outline of the steps: as §6

Values joined by “and” are separate entries in the source; they are usually repeats but may differ in a detail not shown here. Equal values may be shown once. Records with an inconclusive call do not appear. The source holds several records for some structures; these can differ, active in one and inactive in another. Active and inactive are the calls of the source. Calls come from the whole dose curve; as a rule, active = well fitted curve in the direction sought with a large enough effect in the repeat runs; inconclusive = weak or mixed curves; inactive = no such curve, though single readings can be large; an effect the other way counts as inactive or inconclusive.
% is set by controls: 0 for no effect and ±100 for the full control effect.

For `Nc1cc(-c2ccncc2)c[nH]c1=O`, the Potency entry in [1], in experiment [2], in experiment [3], in [4], in [6] and in experiment [7] was “inactive” throughout. Besides, the Potency entry in experiment [8], in experiment [9], in experiment [10], in experiment [11], in experiment [12] and in experiment [13] was “inactive” each time. Moreover, the Potency entry in experiment [14], in experiment [15], in experiment [16], in experiment [17], in experiment [18] and in [19] was “inactive” each time. In addition, the max response in experiment [5] was -8.6% (inactive) and 7.61% (inactive).
As for `CCC(C)C=O` (configuration not stated), the Potency entry in [1], in experiment [2], in [4], in [6], in experiment [7] and in [8] was “inactive” in each case. Also, the Potency entry in [10], in [11], in experiment [12], in experiment [13], in [14] and in [15] was “inactive” throughout. Moreover, the Potency entry in experiment [16] and in experiment [19] was “inactive” each time. The Potency entry in experiment [3] is “inactive and 6.92 µM (active)”; in experiment [5], 3.09 µM (active); in experiment [9], “inactive and 21.9 µM (active)”; in [17] it was “inactive and 3.89 µM (active)”; in experiment [18], “inactive and 13.8 µM (active)”. Also, the max response in experiment [5] is -3.52% (inactive).
Regarding `OC[C@@H](O)[C@H](O)[C@H](O)[C@@H](O)CO`, the Potency entry in [1], in experiment [2], in experiment [3], in [4], in experiment [6] and in [7] was “inactive” throughout. The Potency entry in [8], in experiment [10], in [11], in experiment [12], in experiment [13] and in experiment [14] was “inactive” in each case. The Potency result in experiment [15], in experiment [16], in [17], in experiment [18], in experiment [19] and in experiment [20] was “inactive” each time. The max response in experiment [5] is 7.24% (inactive) and 7.63% (inactive).
For `CC(C)(CO)COC(=O)C(C)(C)CO`, the Potency result in [1], in experiment [2], in experiment [3], in experiment [4], in [6] and in experiment [7] was “inactive” in each case. In addition, the Potency entry in experiment [8], in [9], in experiment [10], in experiment [11], in experiment [12] and in experiment [13] was “inactive” throughout. In addition, the Potency entry in experiment [14], in [15], in experiment [16], in experiment [17], in experiment [18] and in experiment [19] was “inactive” in each case. In addition, in [20], the Potency result was “inactive”. Further, the max response in [5] is 0.943% (inactive) and 3.19% (inactive).
`Oc1ccc2ccccc2c1N=Nc1ccccc1`: the Potency result in experiment [1], in experiment [2], in experiment [3], in experiment [4], in experiment [6] and in experiment [7] was “inactive” each time. Besides, the Potency entry in [8], in experiment [9], in experiment [10], in [11], in [12] and in experiment [13] was “inactive” throughout. Moreover, the Potency result in experiment [14], in experiment [15], in [16], in experiment [17], in [19] and in experiment [20] was “inactive” each time. In experiment [5], the max response is 32.3% (inactive).
Consider `Oc1ccc(OCc2ccccc2)cc1`, for which the Potency result in experiment [1], in [2], in experiment [4], in experiment [6], in [8] and in [9] was “inactive” in each case. For the same compound, the Potency result in experiment [10], in experiment [12], in experiment [13], in [14], in experiment [15] and in [16] was “inactive” each time. The Potency result in experiment [19] and in [20] was “inactive” throughout. In addition, the Potency in [3] was 957 nM (active) and inactive; in experiment [5], 1.2 µM (active); in [17], 853 nM (active) and inactive. For the same compound, in experiment [5], the max response is -10.3% (inactive).
Regarding `Clc1cc(Cl)c(Cl)cc1Cl`, the Potency entry in [1], in experiment [2], in [3], in experiment [4], in [6] and in experiment [7] was “inactive” each time. Also, the Potency entry in experiment [8], in experiment [9], in experiment [10], in experiment [11], in [12] and in [13] was “inactive” each time. In addition, the Potency entry in experiment [14], in experiment [15], in [16], in [17], in experiment [19] and in experiment [20] was “inactive” in each case. The max response in [5] is 4.68% (inactive) and 15.5% (inactive).
Take `CCC(=O)O`: the Potency entry in experiment [1], in [2], in experiment [3], in experiment [4], in experiment [6] and in experiment [7] was “inactive” in each case. In addition, the Potency entry in experiment [10], in [11], in [12], in [13], in experiment [14] and in experiment [15] was “inactive” throughout. The Potency result in [16], in [17] and in experiment [19] was “inactive” in each case. Further, the max response in experiment [5] is 12.8% (inactive) and 8.4% (inactive) and 13% (inactive).
Take `CCCCNC(N)=O`: the Potency entry in experiment [1], in experiment [2], in experiment [3], in experiment [4], in experiment [6] and in [8] was “inactive” throughout. The Potency result in experiment [9], in [10], in experiment [11], in experiment [12], in experiment [13] and in experiment [14] was “inactive” throughout. Further, the Potency entry in experiment [15], in [16], in experiment [17], in experiment [18], in [19] and in [20] was “inactive” in each case. The max response in [5] is 5.63% (inactive) and 4.35% (inactive).
For the compound `CC(C)(N=C=O)c1cccc(C(C)(C)N=C=O)c1`, the Potency entry in experiment [1], in experiment [2], in experiment [3], in experiment [4], in experiment [6] and in experiment [9] was “inactive” each time. Also, the Potency entry in experiment [10], in experiment [11], in experiment [12], in [13], in [14] and in [15] was “inactive” in each case. Besides, the Potency entry in [16], in experiment [17], in experiment [18] and in [19] was “inactive” throughout. In addition, the max response in experiment [5] was 0.966% (inactive).
Consider `CC1Cc2ccccc2N1NC(=O)c1ccc(Cl)c(S(N)(=O)=O)c1` (configuration not stated), for which the Potency result in experiment [1], in [2], in experiment [3], in experiment [4], in experiment [6] and in [7] was “inactive” throughout. Moreover, the Potency result in experiment [8], in experiment [9], in experiment [10], in experiment [12], in experiment [13] and in [14] was “inactive” each time. The Potency entry in [15], in [16], in experiment [17], in experiment [18] and in experiment [19] was “inactive” in each case. Also, in experiment [5], the max response is 3.11% (inactive) and -9.79% (inactive).
Turning to `O=S(=O)(O)c1cc(S(=O)(=O)O)c2c(N=Nc3ccccc3)c(O)ccc2c1`, the Potency result in experiment [1], in experiment [2], in [3], in experiment [4], in [6] and in [7] was “inactive” in each case. Besides, the Potency entry in experiment [8], in experiment [10], in [11], in [12], in experiment [13] and in experiment [14] was “inactive” each time. The Potency entry in experiment [15], in experiment [16], in experiment [17], in experiment [19] and in experiment [20] was “inactive” each time. Also, the max response in experiment [5] was -20.2% (inactive).

The values are drawn from PubChem BioAssay (Tox21).
